In PubChem BioAssay AID1508600 (Functional Genomics Laboratory (NCATS/FGL), 2020) one finds z-score data, which are given here for 108 sequences.

Hit rate of the full screen: of about 53,000 sequences, about 3,700 (7%) were called active.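 How the source made its calls: active means gene knockdowns whose robust z-score for IL-1 alpha signal is at least 2 or at most -2, so actives lie on both sides; inactive means the rest.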 Only a selection was taken, and actives are over-represented in it overall.

The nature of the assay: Components of the Cytosolic LPS Sensing Pathway: Gene Identification via Genome-wide siRNA Screen.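 Further: robust z of the log signal after scaling to non-targeting control siRNA wells of the plate.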 The following applies: RAW264.7 macrophages, IL-1a HTRF, actives lie on both sides, screened at 100 nM (by protocol), cells primed 5 h with Pam3CSK4 first. The procedure, abridged: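 IL-1a HTRF of supernatants after 24 hour LipidA transfection of Pam3CSK4-primed (5 hours) RAW264.7 cells, 48h post-siRNA transfection (100 nM). Scores: percent of plate negative-control median, then log-based robust z-score.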
A general note: In TR-FRET formats the signal depends on donor and acceptor labels being close together.
Take GCUCUGUGAGCGAAAGUUCTT against Synpo2: the z-score was 1.72 (inactive). With GCCAAACAUUGGUGGACAUTT against H2-D1, the z-score is 0.835 (inactive).

For the sequence GAAUCCCUUCGAGUACGACTT against Fxyd2, the z-score was 3.17 (active).

As for GAUGACUAGCUCUACUUUATT against Olfr738, the z-score is -0.0882 (inactive).

For the sequence GGGCCUUGUUUUAGGAAUUTT against Lap3, the z-score was 2.2 (active). The figure for GGGAAGAUUUUUCUGAUCUTT against Kcnk13 is -1.52 (inactive); for GGUCUUCUAAGAAAUUUUGTT against Fmnl2 it is 0.407 (inactive). Regarding GCGAGUAGGACCAGUGAAATT against Xpo1, the z-score is -2.67 (active). The same measure for GGCUGGUUUACAACAGAACTT against Pla2g15: -0.647 (inactive). For the sequence GGUGAUCGAGGAGAGUCUATT against Oaf, the z-score was -0.737 (inactive). With CCUGUUUCGUAGAUUGUUUTT against Eftud2, the z-score was -0.35 (inactive).

Turning to “GGCCGAGUACAAACGUGGATT against Atg9a”, the z-score is 2.77 (active). Regarding GGGAAUUCUAUUCAACACUTT against Rps6ka5, the z-score is -0.478 (inactive).

For GCCGGACUUCCCAUCUGUUTT against Srebf1, the z-score was -0.784 (inactive). GGAGUGUGUAAAGACAUAATT against Rnase2a: the z-score was -0.685 (inactive). As to CGAACAUUCCUUCCAUAACTT against Kcnd3, the z-score was 0.609 (inactive). The same measure for GGUUUUAAUUUCAACUGUCTT against Tpp1: -0.468 (inactive).

Consider GGAACUGAUUGAAAACAUCTT against Syce2, for which the z-score was 2.97 (active). Consider CCGAAUUCCAACCUAGAGCTT against Yipf5, for which the z-score is -1.38 (inactive).

Turning to GGGCCACUUUCCAAUUCAATT against Tectb, the z-score was 0.817 (inactive). Take GCAUCUGGGACAUUUAGAGTT against Cd200r3: the z-score is -1.08 (inactive). As to GCUACUGCAGUAUACAUUGTT against Olfr869, the z-score was 2.21 (active).

CCUCCAGUUCAGAAUUCUATT against Surf4: the z-score was 0.634 (inactive). Consider GGCUGUUUCUGUCAUGGUUTT against Nup133, for which the z-score was 0.383 (inactive). Take GGACAUGUGGAAAUGGAUATT against Arhgap4: the z-score is 1.97 (inactive). Take GGAAGCAUCUCAUUAUUCATT against Lamp2: the z-score was 0.0306 (inactive). As to GGAGACUGUCAUGGCUGUGTT against Olfr397, the z-score is -1.84 (inactive). As for CCGUAUUAGAAAGUAGAUATT against Arpp19, the z-score was 2.01 (active).

Take GGUGCAUUCCUUGUGAAUGTT against Ctbp2: the z-score is 0.141 (inactive). The same measure for CUACGAGCCACUUCUGAGATT against Krt87: -0.431 (inactive). The same measure for GCAUGUUUACCUCAAAGUGTT against Cd209e: 0.843 (inactive); for GGCAAUUCGAAUUUUGGUUTT against Rtraf: 0.891 (inactive); for GAACUCUCUCUUCAUCUGGTT against Cd300ld3: 2.18 (active). In the case of GGCAGAUGGUAUCAGCUGUTT against Cd248, the z-score was -1.11 (inactive). The figure for GGGUGAUAAAAUUCAGAUUTT against Gpr88 is 2.07 (active); for GCCCAAUAGAAGCUGGAUGTT against Tex29 it is -1.99 (inactive); for GGAGAAGAACGAGAAACGUTT against Nyap2 it is 0.904 (inactive). The figure for CGACGAGGAAUAACCUCUCTT against Myh6 is 2.05 (active); for “CCUCCCUAAUGGUCCAUUATT against Cyp2j13” it is -0.517 (inactive). CCAAAUGACAGCUAUGGCCTT against Gtf2ird2: the z-score is -0.312 (inactive). The figure for GGAUGAAUUCAUUGAAGAATT against Btk is 0.321 (inactive). Consider GGUACAACUGCUCAUUUUUTT against Rhbdd1, for which the z-score was -0.0082 (inactive).

For GCAUCGAUCUUGAGUUAGATT against Hebp1, the z-score is 0.579 (inactive).

Turning to GGGACAGUGGACCAUUAUGTT against Rnf8, the z-score was -2.41 (active).

As to GGGUAUGCAGAAGGGAACATT against Nrap, the z-score was 0.424 (inactive). On to CGACAUGUCAAAACUCACGTT against Zfp791, for which the z-score is 1.22 (inactive). In the case of CGGGUUUCAUUAUUAUUCCTT against Foxa1, the z-score is -0.352 (inactive). Turning to GGAUAUUCAGCACUGGGAATT against Rrm2, the z-score is -0.525 (inactive). GGCAUGAAACCUCCAAAGCTT against 1520401A03Rik: the z-score was 0.643 (inactive). GCUAGGUGUUUGAAGCCUCTT against Mixl1: the z-score was -0.834 (inactive). Take GCCAAUGAACCGAUCUCUGTT against Ep400: the z-score is -2.13 (active). For the sequence GGACCCAAAUCUUUUUAGATT against Wac, the z-score is -1.03 (inactive). On to GGAAGGUUGUAAGUUUAAATT against Krtap14, for which the z-score is 2.12 (active).

As to GCUCUCACCUUCAUUUGAATT against Tmem174, the z-score was -1.37 (inactive).

Consider GGCUUCAUUCGUAGGCCAUTT against Smcr8, for which the z-score was 1.64 (inactive).

Consider GGCCUAAUGAAUUUGGUCATT against Ubxn7, for which the z-score was 0.93 (inactive).

Regarding GCGGGAGAAGCUAAUGAAATT against Ndufs5, the z-score is 2.21 (active). With GCCCAUAAACUGAUGGUGGTT against Tbc1d24, the z-score is -0.45 (inactive). With GCUAGUGGUAAGUCAACCATT against Iqsec1, the z-score is -0.882 (inactive). Take GCUAAAAAUGGUUGUGUGATT against Six3os1: the z-score was -1.62 (inactive). On to GGUAGAAGAGAGUAUCAACTT against Commd1, for which the z-score was 1.28 (inactive). As for GGGUGAUUGAUCACUACUUTT against Olfr279, the z-score is 0.784 (inactive). In the case of “GGUAAACAUUGCUACUUUGTT against Mpdz”, the z-score is 0.935 (inactive). As for GGACCUGAAGGCUGAAAUUTT against Ing4, the z-score was 3.08 (active). For GGAUCUAUCUCUAGUCCCGTT against Zfp358, the z-score was -1.74 (inactive). On to CCAAUUACGAGACUCUCAUTT against Zfp786, for which the z-score is -0.00661 (inactive). The same measure for GGAGAAGAUGUCAUCCAGATT against Zfp467: -0.37 (inactive); for GCUACCAUCUGCUAAUACATT against Smg1: 3.65 (active). On to GGGAAGAAGAGAUUCUGAUTT against Cep250, for which the z-score is -1.53 (inactive). On to GGAUGCUAUAAAGAAUGCCTT against Prpf39, for which the z-score is -1.19 (inactive). Consider GGGCAACCUGGUUACACAUTT against Zfp637, for which the z-score was 1.25 (inactive).

Turning to CCACUGUUACCAUUAUAAUTT against Pramel4, the z-score is -0.594 (inactive).

With GGCAUUUAAAUCUGUGUGUTT against Slc39a6, the z-score was -0.471 (inactive).

For GGCUUUUGGUCUGAGAUGCTT against Snf8, the z-score was -2.04 (active).

Take GCAACUGGUGAUAAGGUGUTT against Flywch1: the z-score was 0.486 (inactive). The same measure for CCACCUCAAGUCAAAGACUTT against Cggbp1: -0.445 (inactive); for CGUAAAUUCACCAAGGAGCTT against Slc19a1: -0.805 (inactive).

Turning to CCAAGGUCUAAAAAAAUAGTT against Adamts19, the z-score is -0.907 (inactive).

In the case of GGUGCUUUGUUAUCCAUAATT against Tnfrsf26, the z-score is -2.72 (active). The figure for CCUACAGCCACCUAAUAGATT against Olfr1196 is -0.346 (inactive); for GGGCAGUUUUACAAAUGUUTT against Fbxw8 it is 0.985 (inactive); for GAGGGACUGUAAUGUUGACTT against Olfr560 it is 0.0877 (inactive). The figure for GGAUAAAGAAGGACUCAAATT against Tpbpb is -2.16 (active); for CCCUCAGAUUCAAAAAGUGTT against Krt1 it is 0.233 (inactive). In the case of GCAGAAGUCUCGUAUCCAGTT against Arl6ip4, the z-score was 0.337 (inactive). Regarding GGACAACGAGUGUCUGGGUTT against Cx3cr1, the z-score was 4.8 (active). Turning to GCAAGUUAAGGAUAUCAUGTT against Katna1, the z-score was 1.2 (inactive). Consider GGGAACAGAAGUUGUGAGATT against Gulp1, for which the z-score was 1.5 (inactive). On to GCCCACAGUCAUUAAACUATT against Nipal4, for which the z-score is 0.723 (inactive). Turning to GGAAGCCUACCUUUAUAUUTT against Slc2a3, the z-score is 0.458 (inactive). GGCCUGUCCAAAGAAGUGATT against E2f3: the z-score was 2.2 (active). With GCUCCACAAGAUGUAAAGGTT against Il21, the z-score was 0.11 (inactive). Turning to GGCUCAAAGAAUAUGCCAATT against Rad54b, the z-score was 0.99 (inactive). As for GGUCAAACUGAAGAAGGAGTT against Slc7a7, the z-score is -1.24 (inactive). As to GGGCAGUAAGACCUUCAUGTT against Dhcr24, the z-score was 0.685 (inactive). Consider CGAUGCUGUGGAACUGCACTT against Ptgfrn, for which the z-score is 0.417 (inactive). The figure for GGAGUUUACUGAGUUUUAGTT against Prkaca is 4.49 (active).

Turning to GCAAAAGUAGAAGAACAACTT against Ccnt1, the z-score was -0.172 (inactive). For GCGGAAAUCUAAUUGCUUGTT against Kat5, the z-score was -0.0418 (inactive). The figure for GGAAAUUCUGGCAUAAAUUTT against Cd86 is -0.732 (inactive); for GGUCCAGAGAAGGCAAGCUTT against Elf3 it is 5.87 (active); for GGAAUUGAGACCCAAUAUUTT against Cnot7 it is -0.353 (inactive). The figure for GGAGAUGCGAGUACAACUGTT against Ermn is 0.479 (inactive).

Take GGGAAAAUUUCCUCUGACUTT against Chia1: the z-score was -2.03 (active).

With GGAGUGAUUCAGUGAAAACTT against Iqcf3, the z-score was -0.289 (inactive). For the sequence GGAAAAUGGAGCUGUGCUCTT against Prelid3a, the z-score was 0.298 (inactive).

With GGCCCUCAUGAUUGCUAUGTT against Nek8, the z-score is -0.722 (inactive). Take GCUGUUUUGGUAGAUUUUGTT against Map3k8: the z-score is 0.0466 (inactive).
